# Laboratory results taken from PubChem BioAssay AID720517 (National Center for Advancing Translational Sciences (NCATS), 2013).
# Inconclusive results are not listed. Entries that show only a call come without a potency. Active and inactive are the calls of the source. The call rests on the fitted dose curve; in most records, active means well fitted activation curve with a large enough effect; inconclusive means small, poorly fitted or top-dose-only effect; inactive means flat fitted curve, though single readings scatter.
# Assay: qHTS for Inhibitors of Cell Surface uPA Generation: FP59 Counterscreen for Cherry-picked Compounds
# Potency means the concentration at half of the fitted maximal effect.
row,SMILES,Potency
1,CC(C)C[C@H]1CN([C@@H](CC(C)C)CN2CCCC2CN2C(=S)NC[C@@H]2Cc2ccc(O)cc2)C(=S)N1CC1CCCCC1 (stereo partly specified),inactive
2,CC(NC(=O)NC1CCCCC1)C(c1cccs1)N1CCN(C)CC1 (stereo unspecified),inactive
3,COC(C[C@H](O)[C@H](C)[C@@H](O)COCc1ccccc1)OC,inactive
4,CCn1nc(C)c(CNC(=O)C2CCC(=O)N(CCc3ccc(OC)cc3)C2)c1C (stereo unspecified),inactive
5,O=C1NCCN1C(=O)N(c1ccccc1)c1ccccc1,inactive
6,Cc1ccc(Cl)cc1NC(=O)c1ccccc1OCC(=O)N1CCOCC1,inactive
7,CNS(=O)(=O)c1cc(-c2nnc(Nc3ccc(CC(N)=O)cc3)c3ccccc23)ccc1C,inactive
8,Cc1ccc(OCc2cc(C(=O)N(C)Cc3cc(C4CC4)n[nH]3)no2)cc1C,inactive
9,[N-]=[N+]=NC1C[C@H](n2ccc(=O)[nH]c2=O)O[C@@H]1CO (stereo partly specified),inactive
10,CCOc1ccc(NS(=O)(=O)c2coc(C(N)=O)c2)cc1,inactive
11,CCc1ccccc1NC(=O)CN(C)C(=O)CSc1nnc(Nc2cccc(C)c2C)s1,inactive
12,CC(C(=O)Nc1nccs1)c1ccc([N+](=O)[O-])cc1 (stereo unspecified),inactive
13,CCNC(=S)NNC(=O)C(c1ccccc1)c1ccccc1,inactive
14,CCOc1ccc(-c2n[nH]c(=S)n2Cc2ccccc2)cc1,inactive
15,CC1=CC(C)C(C[N+]2(C)CCCCC2)C(C)C1 (stereo unspecified),inactive
16,COc1ccc(C)cc1NC(=O)CSCc1cc(=O)n2c(C)csc2n1,inactive
17,COc1ccccc1N1CCN(C2CC(=O)N(c3ccccc3)C2=O)CC1 (stereo unspecified),inactive
18,O=C(NNC(=O)C1CC(c2cccs2)=NO1)Nc1ccccc1 (stereo unspecified),inactive
19,O=C(CN1C(=O)CSCC1=O)NCc1ccc(F)cc1,inactive
20,Cc1cc(C)cc(NC(=O)C(OC(=O)c2ccc(O)cc2)c2ccccc2)c1 (stereo unspecified),inactive
21,CCOc1cc(S(=O)(=O)NC2CC(C)(C)NC(C)(C)C2)ccc1Cl,inactive
22,O=C1[C@H]2[C@@H](c3ccc(F)cc3)N3C(=O)N(c4cccc(Br)c4)C(=O)[C@@]3(Cc3ccc(Cl)cc3)[C@H]2C(=O)N1C1CCCCC1,inactive
23,COc1ccc(/C=N/NC(=O)COc2ccc3ccccc3c2)c(C(=O)O)c1OC,inactive

row,SMILES,Potency
1,C=CCOC(=O)C1=C[C@@H](c2coc3ccccc3c2=O)C[C@@H](OCc2ccc(CO)cc2)O1,inactive
2,CCc1ccc(OCC(=O)N(Cc2cccs2)C2CCS(=O)(=O)C2)cc1 (stereo unspecified),inactive
3,COc1ccc(/C=C/C(=O)Nc2ccccc2Cl)cc1S(=O)(=O)N1CCOCC1,inactive
4,O=C(Nc1ccc(S(=O)(=O)N2CCOCC2)cc1)c1cc(-c2ccccc2O)n[nH]1,inactive
5,CC1(C)CC2(CC(c3ccccc3)Oc3cc(O)ccc32)NC(=S)N1 (stereo unspecified),inactive
6,O=c1ccc(S(=O)(=O)N2CCCC2)c[nH]1,inactive
7,O=C(NCc1ccc2c(c1)OCO2)c1ccccn1,inactive
8,CC(=O)COc1ccc2c(-c3cccc([N+](=O)[O-])c3)cc(=O)oc2c1,inactive
9,Cc1ccc(S(=O)(=O)N2CCOCC2)cc1C(=O)OC1CCOC1=O (stereo unspecified),inactive
10,O=C(Nc1ccc(Cl)cn1)C1CCCN(c2ncnc3c2nc2n3CCCCC2)C1 (stereo unspecified),inactive
11,Cc1nc2ccc(Br)cn2c1C(=O)N/N=C\c1ccccc1Cl,inactive
12,O=C(/C=C/c1ccc(O)c(O)c1)O[C@@H]1C[C@](O)(C(=O)O)C[C@@H](O)[C@H]1O,inactive
13,COc1ccccc1N1CCN(CC(=O)c2c(C)[nH]c3ccccc23)CC1,inactive
14,CC(=O)c1ccc(NC(=O)CN2CCN(c3ccccc3)CC2)cc1,inactive
15,COc1ccc(Nc2nc(-c3ccccc3)c(C(=O)Nc3cccnc3)s2)cc1,inactive
16,O=C(Nc1ccc2c(c1)CCC2)Nc1ccc2c(c1)OCO2,inactive
17,CCOC(=O)CN1C(=O)N[C@@H](c2ccco2)C(C(=O)OC)=C1C,inactive
18,CC(=O)NS(=O)(=O)c1ccc(NC(=O)c2cccc(OCc3c(C)noc3C)c2)cc1,inactive
19,Cc1ccc(C)c(S(=O)(=O)Nc2ccccc2C(=O)Nc2cc(C)on2)c1,inactive
20,COc1ccccc1CNC(=O)CCCn1nc(C)c2c(C)n(-c3ccccc3)nc2c1=O,inactive
21,CCCCCN(C(=O)CCC(=O)OCCOc1cccc(Cl)c1)c1c(N)n(CCCC)c(=O)[nH]c1=O,inactive
22,C=CS(=O)(=O)c1ccc(Oc2ccc(S(=O)(=O)C=C)cc2)cc1,52.1 µM (active)
23,COc1ccc(NC(=O)CN2C(=O)CSc3ncccc32)cc1,inactive
